Assay results from PubChem BioAssay AID651828 (ICCB-Longwood Screening Facility, Harvard Medical School, 2012).
The campaign covered roughly 20,000 compounds. About 25 (0.1%) were called active. Cut-off read from the data, not from the text of the source: active = % bound below about 75%; inactive = the rest. Shown is part of a subset that was picked to be rich in actives.

Molecular target: Nucleoprotein (Rift valley fever virus (strain ZH-548 M12)) (UniProt P21700)
Experiment: inhibitors of RVFV nucleoprotein–RNA binding, primary screen, biochemical, fluorescence polarization (AID 651828)
Conditions: RVFV N-RNA binding, stronger effect = lower value, concentration not given here

Nucleoprotein (Rift valley fever virus (strain ZH-548 M12)), sequence (P21700 whole entry, looked up): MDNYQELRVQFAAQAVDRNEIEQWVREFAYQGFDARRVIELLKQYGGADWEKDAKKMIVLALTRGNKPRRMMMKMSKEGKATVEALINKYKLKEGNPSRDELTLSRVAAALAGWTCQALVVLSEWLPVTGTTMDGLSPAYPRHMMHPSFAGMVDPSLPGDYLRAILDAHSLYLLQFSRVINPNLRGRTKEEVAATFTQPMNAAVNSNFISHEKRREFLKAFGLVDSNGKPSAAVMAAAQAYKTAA

| SMILES | % bound |
| --- | --- |
| CCC(=O)Nc1ccc(C(=O)n2nnc3ccccc32)cc1 | 94.2% (inactive) |
| COc1ccc(CCC(=O)NCC#N)cc1 | 86.2% (inactive) |
| CC1(C)C/C(=N/O)c2ccoc2C1 | 97.9% (inactive) |
| Cc1nc(SCC#N)c2c3c(sc2n1)CCCC3 | 103% (inactive) |
| Cc1ccc2occ(CN3CCSCC3)c(=O)c2c1 | 100% (inactive) |
| O=C(OCCN1C(=O)c2ccccc2C1=O)Oc1ccccc1 | 93.9% (inactive) |
| Cc1ccc(-c2nn3c(C)nnc3c3ccccc23)cc1S(=O)(=O)N1CCCC1 | 93.1% (inactive) |
| Cc1nc(N)sc1-c1ccnc(Nc2cccc([N+](=O)[O-])c2)n1 | 104% (inactive) |
| CC(=O)Oc1ccc(S(=NS(=O)(=O)c2ccccc2)c2ccc(OC(C)=O)cc2)cc1 | 94.2% (inactive) |
| CC12CCC(O)CC1=CCC1C2CCC2(C)/C(=N/N)CCC12 (stereo not given) | 94% (inactive) |
| CCc1ccc(NC(=O)C(CC)CC)cc1 | 97.6% (inactive) |
| CC(C)NC(=O)C(C)Oc1ccc(S(N)(=O)=O)cc1 (stereo not given) | 96.3% (inactive) |
| CN(C)c1ccc(/C=C2\SC(=Nc3ccccc3)N(CCO)C2=O)cc1 | 92.8% (inactive) |
| O=C(CCc1ccccc1)NNc1ccc(F)cc1 | 104% (inactive) |
| CS(=O)(=O)Cc1ccccc1 | 97.7% (inactive) |
| Cc1c(Cl)cccc1NC(=O)CCn1cnc2ccccc2c1=O | 81.8% (inactive) |
| Cc1cc(Cl)ccc1NNC(=O)c1snnc1C | 109% (inactive) |
| Cc1c(C(=O)NCCN2CCOCC2)sc2nc(-c3ccc(F)cc3)cn12 | 97% (inactive) |
| Cc1cccc(NC(=O)c2ccccc2-c2nc(-c3ccccc3)no2)c1 | 89.8% (inactive) |
| O=C(CC1SC(=NC2CC3C=CC2C3)NC1=O)Nc1ccc(Cl)cc1 (stereo not given) | 89.9% (inactive) |
| CC[C@H](CO)Nc1nc(NCc2ccccc2O)c2ncn(C(C)C)c2n1 | 98.6% (inactive) |
| Cc1nc2sc(C(c3ccccc3Cl)N(C)Cc3ccccc3)c(O)n2n1 (stereo not given) | 108% (inactive) |
| CCCNC(=O)c1c(N)n(-c2ccccc2)c2nc3ccccc3nc12 | 95.9% (inactive) |
| Cn1c(=O)n(Cc2ccco2)c(=N)c2c3c(sc21)CCCC3 | 106% (inactive) |
| COc1ccc(NC(=O)COc2cccc3c2CCN(C)C3=O)cc1 | 90.3% (inactive) |
